Source: PubChem
Rows were chosen to be rich in hits. Some 8% of all compounds tested hit in one or more screens of this group.
MCF10A rereplic – induces DNA re-replication in MCF 10a normal breast cells; MCF 10A DNA re-replication, Hoechst nuclear intensity, 48 h; hit rate 2.9% among 350,000; Potency, µM (series often up to 46.1 µM), actives largely listed as activators; also: nearly all actives have a fitted effect of over 50% in size
HT1080 IDH1KD tx – kills HT-1080 cells with IDH1 knockdown; HT-1080 IDH1 knockdown viability, ATP luminescence, 48 h; Potency, µM (highest dose often 46.1 µM), hits mostly cytotoxic; hit rate 2% among 360,000
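Viability of IDH1-knockdown HT-1080 fibrosarcoma cells was assessed by CellTiter-Glo after 48 h at 37 °C with titrated compound; concentration-effect curves were classified by fit quality and response size.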
KB-3-1 cytotox – kills parental KB-3-1 adenocarcinoma cells. KB-3-1 viability, CellTiter-Glo ATP luminescence, 72 h. Potency, µM (series often up to 46.1 µM), actives largely listed as cytotoxic. hit rate 1.4% among 400,000; also: nearly all actives have a fitted effect of over 60% in size
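Cells are dispensed, compounds pinned in, plates held at 37 °C for 72 h, then CellTiter-Glo is added and luminescence read after 10 minutes. Cell line: parental KB-3-1 in phenol-red-free DMEM, 10% FBS.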
HT1080NT lethal – kills 2HG-producing HT-1080-NT fibrosarcoma cells; Potency, µM (series often up to 46.1 µM), hits mostly cytotoxic; HT-1080-NT fibrosarcoma viability, CellTiter-Glo ATP luminescence, 48 h; hit rate 1.6% among 360,000;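 also: NT is the 2HG producing partner of a matched IDH1 knockdown line; nearly all actives have a fitted effect of over 55% in size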
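Viability of the 2HG-overproducing fibrosarcoma line after 48 hours of compound exposure at 37 degrees C was determined by luminescence with CellTiter-Glo, and concentration-effect curves were then fitted and categorized.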
SW480 rerep – inducers of DNA re-replication in SW480 colon cancer cells | hit rate 1.8% among 340,000 | SW480 DNA re-replication, Hoechst DNA content imaging, 48 h | Potency, µM (titrated, usually from 46.1 µM), usual class: activators; also: nearly all actives have a fitted effect of over 55% in size
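First, 250 cells per well were seeded. Next, compound or vehicle (23 nL) was pinned in, plates sat 48 hr at 37 C. Finally Hoechst was added for 40 min before fluorescence scanning.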
KB-V1 MDR tox – KB-V1 MDR subline cytotoxicity; KB-V1 MDR cells viability, CellTiter-Glo, 72 h; Potency, µM (highest dose often 46.1 µM), usual class: cytotoxic; hit rate 3.4% among 400,000; also: nearly all actives have a fitted effect of over 60% in size
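Cytotoxicity toward P-gp-expressing KB-V1 cells was determined as loss of CellTiter-Glo luminescence after 72 h at 37 degrees C. Compounds were tested in quantitative HTS format across a concentration range, with curves fitted to normalized data.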
Numbers stand for hits; . = inactive; ? = inconclusive; / = not tested or not shown; [ ] = dose if it differs, or a comment. Calls follow the shape of the dose curve; as a rule, active = well fitted curve in the direction sought with a large enough effect; inconclusive = small, poorly fitted or top-dose-only effect, or another doubt; inactive = no such curve, though single readings can be large; an effect the other way counts as inactive or inconclusive.

SMILES	MCF10A rereplic	HT1080 IDH1KD tx	KB-3-1 cytotox	HT1080NT lethal	SW480 rerep	KB-V1 MDR tox
CCOC(=O)Cn1c(=O)n(C2CCCCC2)c2nc(-c3ccc(Cl)cc3)nc(C(N)=O)c21	/	/	?	/	/	.
Cc1cc(C)cc(Nc2ncnc3nc[nH]c23)c1	.	.	.	.	.	.
COc1ccc(CC(N)c2csc(NC(=O)c3ccccc3)n2)cc1 (centres undefined)	/	.	.	.	/	.
CC(C)NC(=O)NC(=O)COC(=O)c1c2c(nc3ccccc13)CCC2	23.1µM	25.9µM	.	?	.	20.6µM
CC(C)CC(=O)NC(c1ccccc1Cl)c1c(O)ccc2ccccc12 (centres undefined)	?	?	?	.	?	21µM
CCOC(=O)CN1C(=O)C(Sc2n[nH]c(-c3ccc(C)cc3)n2)CCc2ccccc21 (centres undefined)	.	?	.	?	.	.
CO/N=C\CC(=O)Nc1ccc(Cl)c(Cl)c1	16µM	6.5µM	7.3µM	8.2µM	18µM	?
CCOc1ccc(-c2cn3c(n2)sc2cc(C(=O)NCCc4ccc(OC)c(OC)c4)ccc23)cc1	/	/	.	/	/	.
CCOc1ccc(OCC)c(NC(=O)c2cc(-c3cccs3)nc3ccccc23)c1	/	/	.	/	/	.
COc1cc(C(=O)Oc2cccc(Nc3ncnc4ccccc34)c2)cc(OC)c1OC	.	.	.	?	.	?
CC(C)(C)OC(=O)NCCCCCNC(=O)c1[nH]cnc1C(=O)N[C@@H](Cc1ccccc1)C(=O)OCc1ccccc1	13µM	.	?	?	?	.
CCOCCCN1CN(Cc2ccco2)CNC1=S	.	.	.	.	.	.
NC(=O)C1CCN(C(=O)C(Cc2ccccc2)NC(=O)c2ccccc2)CC1 (centres undefined)	.	.	.	.[9.24 µM]	21µM	.
CCc1ccc2oc(C(=O)Nc3ccccc3C(=O)OC)cc(=O)c2c1	/	/	.	/	/	.
Cc1ccc2nc(SCc3ccc([N+](=O)[O-])cc3)[nH]c2c1	.	?	?	?	.	16.4µM
Cc1cc(C(=O)CSc2nc3ccccc3[nH]2)c(C)n1CC1CCCO1 (centres undefined)	?	?	3.7µM	.	.	2.3µM
Cc1cccc(C(=O)Nc2ccccc2C(=O)OCc2c(C)noc2C)c1	.	.	.	.	.	3.3µM
Cc1ccc(Cc2nc3ccccc3nc2SCC(=O)N2CCCCC2C)cc1 (centres undefined)	/	/	?	/	/	.
CC(=O)N1CCN(c2cc(N3CCc4ccccc4C3)c(F)cc2[N+](=O)[O-])CC1	?	?	.	?	.	18µM
COc1ccc(CN2C(=O)c3cccc4cccc(c34)C2=O)cc1	.	.	.	?	18.4µM	.
CCCCOC(=O)c1ccc(NC(=O)c2ccc3c(c2)CCCN3S(C)(=O)=O)cc1	/	/	.	/	/	?
Cn1c(=N)c(S(=O)(=O)c2ccccc2)cc2c(=O)n3ccccc3nc21	18.4µM	.	.	.	?	.
Clc1ccc2c(c1)[C@H]1OCC[C@H]1[C@@H](c1ccco1)N2	.	.	.	.	.	.
Cc1ccc(-n2nnnc2SCc2nc3sc(C)c(C)c3c(=O)[nH]2)cc1	.	.	.	.	.	18µM
Cc1ccccc1NC(=O)CCCCC(=O)Nc1ccccc1C	.	.	.	.	?	.
SMILES	MCF10A rereplic	HT1080 IDH1KD tx	KB-3-1 cytotox	HT1080NT lethal	SW480 rerep	KB-V1 MDR tox
C=CCn1c2ccccc2c2nnc(SCC(=O)NC(C(=O)OC)C(C)C)nc21 (centres undefined)	.	.	.	.	.	8.2µM
Cc1cccc(OCCNc2cc(N3CCN(CCO)CC3)ccc2[N+](=O)[O-])c1	.	.	.	.	?	18µM
O=c1[nH]c(CCC2CCCC2)nc2ccccc12	.	.	.	.	.	16µM
Brc1ccc2c(c1)OCCOCCOc1cc(Br)ccc1OCCOCCOCCO2	?	18µM	?	?	?	2.3µM
O=C(c1c[nH]c2ccccc12)C(Cl)c1ccccc1 (centres undefined)	23.1µM	?	.	.	?	?
COC(=O)c1ccc(C(=O)OC)c(NC(=S)N2CCN(c3cccc(Cl)c3)CC2)c1	.	.	.	.	.	16µM
CC1=CC(=NOC(=O)c2cccc([N+](=O)[O-])c2)C=C(C)C1=O	?	?	.	?	?	.
CC(C)(C)NC(=O)NCC1CCCC1NC(=O)NC(C)(C)C (centres undefined)	.	.	.	.	.	26µM
Cc1cccn2c(=O)c(/C=C(\C#N)C(=O)NC3CCS(=O)(=O)C3)c(N3CC(C)OC(C)C3)nc12 (centres undefined)	1.8µM	.	?	.	?	.
C#CCN(C[C@@H]1[C@@H](OC(=O)NC2CC2)[C@@H](OC(=O)NC2CC2)CN(C(=O)OC(C)C)N1C(=O)OC(C)C)S(=O)(=O)c1ccc(C)cc1	/	.	.	.	/	.
O=C(Nc1ccccc1)N(CCCN1CCOCC1)Cc1ccccc1F	.	.	.	.	.	.
O=C1N=C(N2CCCCC2)S/C1=C/C1=Cc2ccccc2OC1	18µM	.	.	.	.	.
Cc1cnc2ccccc2c1C	/	/	.	/	/	.
CCCCNCC1C(Oc2ccc(Cl)cc2)C(=O)N1c1ccccc1C (centres undefined)	?	23µM	.	?	?	.
CCN(CC)S(=O)(=O)c1cnccc1N1CCN(c2cccc(Cl)c2)CC1	?	.	10.3µM	.	.	.
CCN(CC)c1ccc(NC(=O)c2ccco2)cc1	.	.	.	.	.	?
COc1ccc(NC(=O)c2cccs2)cn1	.	.	.	?	.	?
CCOc1cc(-c2cc(-c3ccc(C)cc3)nc(N)c2C#N)ccc1O	21µM	13µM	5.8µM	8.9µM	16µM	8.2µM
COc1ccc(C(=O)Nc2ccc(C)cn2)c(OC)c1	.	.	?	?	.	16.4µM
Cc1cc(N2CCN(c3nc(-c4ccc([N+](=O)[O-])cc4)cs3)CC2)c2ccccc2n1	?	?	.	18µM	.	?
CC(=O)NCCNC(=O)CCCc1nnc2n(C)c(=O)c3sccc3n12	/	/	.	/	/	?
Cc1c(Cl)cccc1NC(=O)Cn1c(=O)n(Cc2ccco2)c(=O)c2sc3ccccc3c21	/	/	.	/	/	.
Cc1ccc2nc(COc3ccccc3NC(=O)c3ccccc3F)cc(=O)n2c1	/	/	.	/	/	.
O=C(Nc1ccc2oc(-c3ccc4ccccc4c3)nc2c1)c1ccc2c(c1)OCCO2	.	?	.	?	?	2.6µM
COC(=O)c1[nH]c2c(c1C)C(=O)CC(c1cc(OC)ccc1OC)C2 (centres undefined)	8.2µM	21µM	3.7µM	?	?	5.2µM
COc1cccc(OC)c1OCCCCCCN1CCN(C)CC1	.	.	.	.	.	.
O=c1[nH][nH]c2cc([N+](=O)[O-])ccc12	?	15µM	?	4.1µM	.	?
